A word on the inhibition: it is the relative decrease from the control value, in per cent.

Hit rate of the full screen: of about 370,000 compounds, about 620 (0.17%) were called active. This is one part of a sample in which actives are shown more often than they occur. Values without a mark were called inactive.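 The calls were made as follows: active = inhibition above the mean inhibition of all tested compounds plus 3 SD, set per campaign (cut at about 52% in these data); inactive = the rest.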

In this assay the target is Nuclear receptor coactivator 2 (Homo sapiens) (UniProt Q15596). Kind of assay: inhibition of GAL4-SRC2 driven luciferase reporter, primary screen, SRC2 inhibitor project, cell-based, luminescence (AID 651957).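 Also: 0% = DMSO treated cells and 100% = cells given Gossypol at 36 µM.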 The settings on record: HEK293 GAL4-SRC2 luciferase reporter, at 9 µM, stronger effect = higher value. (A reporter such as luciferase makes a cellular process visible.)
Nuclear receptor coactivator 2 (Homo sapiens), sequence (Q15596 whole entry, looked up, the tested form may be a part): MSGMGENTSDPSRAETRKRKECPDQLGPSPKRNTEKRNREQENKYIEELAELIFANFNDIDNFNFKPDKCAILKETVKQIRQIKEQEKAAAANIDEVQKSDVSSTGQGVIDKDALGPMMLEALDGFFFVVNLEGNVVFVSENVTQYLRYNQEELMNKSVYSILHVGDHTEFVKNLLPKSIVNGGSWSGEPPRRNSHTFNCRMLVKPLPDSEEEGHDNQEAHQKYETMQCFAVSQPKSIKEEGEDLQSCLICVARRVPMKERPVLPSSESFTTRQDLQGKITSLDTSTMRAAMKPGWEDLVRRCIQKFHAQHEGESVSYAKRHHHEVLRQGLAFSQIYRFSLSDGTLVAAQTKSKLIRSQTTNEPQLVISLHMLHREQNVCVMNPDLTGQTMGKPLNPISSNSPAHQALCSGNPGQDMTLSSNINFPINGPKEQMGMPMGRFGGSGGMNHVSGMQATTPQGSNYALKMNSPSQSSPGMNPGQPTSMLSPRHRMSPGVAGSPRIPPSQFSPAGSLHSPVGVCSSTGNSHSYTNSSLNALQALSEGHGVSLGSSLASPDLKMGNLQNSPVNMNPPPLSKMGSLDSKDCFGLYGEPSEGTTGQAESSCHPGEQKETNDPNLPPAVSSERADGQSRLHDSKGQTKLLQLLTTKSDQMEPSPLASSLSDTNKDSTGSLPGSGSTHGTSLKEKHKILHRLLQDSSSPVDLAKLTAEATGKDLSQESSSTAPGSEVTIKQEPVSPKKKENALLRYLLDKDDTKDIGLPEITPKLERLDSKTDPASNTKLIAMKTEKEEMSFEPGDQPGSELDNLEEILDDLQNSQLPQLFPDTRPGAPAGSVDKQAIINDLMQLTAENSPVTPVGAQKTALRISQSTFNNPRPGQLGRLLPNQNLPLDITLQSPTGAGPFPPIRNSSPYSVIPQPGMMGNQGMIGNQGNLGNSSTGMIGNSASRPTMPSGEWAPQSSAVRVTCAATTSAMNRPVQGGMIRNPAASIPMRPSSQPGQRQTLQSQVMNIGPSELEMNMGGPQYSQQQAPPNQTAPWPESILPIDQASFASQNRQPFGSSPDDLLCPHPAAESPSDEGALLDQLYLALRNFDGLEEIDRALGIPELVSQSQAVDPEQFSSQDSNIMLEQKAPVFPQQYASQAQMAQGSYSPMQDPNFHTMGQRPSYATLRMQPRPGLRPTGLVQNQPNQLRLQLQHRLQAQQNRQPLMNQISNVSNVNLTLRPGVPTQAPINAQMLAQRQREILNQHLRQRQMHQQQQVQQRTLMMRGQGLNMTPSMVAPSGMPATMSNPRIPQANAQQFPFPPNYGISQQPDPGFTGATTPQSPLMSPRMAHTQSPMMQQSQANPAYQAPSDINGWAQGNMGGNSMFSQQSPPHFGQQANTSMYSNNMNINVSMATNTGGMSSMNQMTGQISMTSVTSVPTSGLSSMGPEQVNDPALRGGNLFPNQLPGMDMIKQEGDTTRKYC
For the compound `CCC(C)(O)C(=O)OC1C(=O)OC2CC3C(C)=CC(=O)C(O)C3(C)C3C4(O)OCC23C1C(C)C4O` (stereo not given), the inhibition was 74.8% (active).

Turning to `COP(=O)(Sc1ccccc1)C(Cc1ccccc1)NC(=O)OCc1ccccc1` (stereo not given), the inhibition is 2.58%. For `CC(C)n1c(=O)c(C=Nc2ccc(Br)cc2)c(O)n(Cc2ccco2)c1=O`, the inhibition was 8.44%. The figure for `CC1([N+](=O)[O-])COP(=O)(Nc2ccc(F)cc2)OC1` (stereo not given) is -54.9%. The figure for `Cc1ccccc1CCC[C@@H](CC1CCCCC1)CN(C)C(=O)Oc1ccccc1` is -0.22%. For `COC1C(O)C(C)OC(OC2CCC3(C=O)C(CCC4C3CCC3(C)C(C5=CC(=O)OC5)CCC43O)C2)C1O` (stereo not given), the inhibition was 55% (active). As for `C[C@]12CC[C@H](O)C[C@H]1CC[C@@H]1C2CC[C@]2(C)[C@@H](C3=CC(=O)OC3)[C@@H](O)C[C@]12O` (stereo not given in full), the inhibition was 10.7%. The figure for `CCN1CCN(C(=O)Cc2coc3cc(C)cc(C)c23)CC1` is -5.27%. As to `O=C(COc1ccc2ccccc2c1)N1CCN(Cc2ccncc2)CC1`, the inhibition is 9.05%. Take `Brc1ccc2c(c1)CNCc1cnnn1-2`: the inhibition is -46.2%.

Source of the values: PubChem BioAssay AID651957 (The Scripps Research Institute Molecular Screening Center, 2012).
